# Assay outcomes (PubChem BioAssay)
# Compounds with a hit are over-represented: about 19% of the library has one in this group of screens.
# KB-3-1 cytotox = kills parental KB-3-1 adenocarcinoma cells; Potency, µM (titrated, usually from 46.1 µM), usual class: cytotoxic; actives 1.4% (n = 400,000); KB-3-1 viability, CellTiter-Glo ATP luminescence, 72 h; also: nearly all actives have a fitted effect of over 60% in size
#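 Parental KB-3-1 viability, qHTS format: 72 h compound exposure, 37 °C; CellTiter-Glo; media-only wells and DMSO plates as controls; concentration-effect fits on corrected data.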
# DT40 TDP1 CPT = DT40-hTDP1 cell growth loss with CPT; chicken DT40 Tdp1-/-;hTDP1 cells + 20 nM CPT, ATP luminescence, 48 h; Potency, µM (doses to about 46.2 µM), for the others: at the top dose activity change, negative = growth inhibition, actives largely listed as inhibitors; actives 12% (n = 420,000); AID 686979; also: nearly all actives have a fitted effect of over 55% in size
#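 Chicken DT40 Tdp1-/- cells complemented with human TDP1, 400 cells/well, exposed to compounds plus 20 nM camptothecin for at least 48 h at 37 C; viability read as ATP content by CellTiter-Glo luminescence.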
# HT1080NT lethal = kills 2HG-producing HT-1080-NT fibrosarcoma cells. AID 686970. HT-1080-NT fibrosarcoma viability, CellTiter-Glo ATP luminescence, 48 h. Potency, µM (series often up to 46.1 µM), for the others: top-dose activity, negative = less viability, usual class: cytotoxic. actives 1.6% (n = 360,000);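 also: NT is the 2HG producing partner of a matched IDH1 knockdown line; 0% = DMSO-treated cells and -100% = media-only wells without cells; nearly all actives have a fitted effect of over 55% in size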
#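 Read-out is CellTiter-Glo luminescence after 10 minutes at room temperature, following 48 hours' compound treatment of HT-1080-NT cells (750 cells/well, RPMI, 5% FBS, 37 degrees C).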
# HT1080 IDH1KD tx = HT-1080 IDH1 knockdown cell toxicity (counter line). HT-1080 IDH1 knockdown viability, ATP luminescence, 48 h. Potency, µM (titrated, usually from 46.1 µM), inactives show at the highest dose activity, negative = toxicity, usual class: cytotoxic. actives 2% (n = 360,000);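 also: 0% = DMSO wells and -100% = cell-free medium wells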
#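 HT-1080-IDH1KD cells (IDH1 knocked down), 750/well in RPMI with 5% FBS, treated with compound 48 h at 37 degrees C. Viability by CellTiter-Glo luminescence, normalised to DMSO and no-cell wells; concentration-response curves classed.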
# KB-V1 MDR tox = kills drug-selected multidrug resistant KB-V1 cells; KB-V1 MDR cells viability, CellTiter-Glo, 72 h; Potency, µM (doses to about 46.1 µM), usual class: cytotoxic; actives 3.4% (n = 400,000); also: nearly all actives have a fitted effect of over 60% in size
#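 Drug-selected KB-V1 cells, grown in DMEM lacking phenol red with 10% FBS, receive compound titrations; after three days at 37 degrees C, surviving cell ATP is quantified by CellTiter-Glo luminescence and responses normalized and curve-fitted.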
# TDP1 cell noCPT = qHTS for Inhibitors of human tyrosyl-DNA phosphodiesterase 1 (TDP1): qHTS in cells in absence of CPT; DT40 Tdp1-/- hTDP1 cells, no CPT, ATP luminescence, 48 h; Potency, µM (doses to about 46.2 µM), for inactives: at the highest dose activity change, negative = growth inhibition, most hits filed as inhibitors; actives 15% (n = 420,000); AID 686978, 2013; also: nearly all actives have a fitted effect of over 55% in size
#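 Growth of hTDP1-complemented DT40 Tdp1-knockout cells is measured by ATP luminescence after at least 48 hr compound exposure at 37 °C, with DMSO substituting for the 20 nM CPT used in the parallel screen.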
# An asterisk follows results filed as active; i = inactive; ? = inconclusive; / = no result shown; [ ] = dose if it differs, or a comment. Calls follow the shape of the dose curve; as a rule, active = well fitted curve in the direction sought with a large enough effect; inconclusive = small, poorly fitted or top-dose-only effect, or another doubt; inactive = no such curve, though single readings can be large; an effect the other way counts as inactive or inconclusive. Unless noted, % is scaled to controls: 0 for no effect and ±100 for the full control effect; potency is read from the fitted curve at half-maximal effect.
SMILES,KB-3-1 cytotox,DT40 TDP1 CPT,HT1080NT lethal,HT1080 IDH1KD tx,KB-V1 MDR tox,TDP1 cell noCPT
CCNc1ncc2nc(C)c(=O)n(Cc3ccc(F)cc3)c2n1,/,1%,/,/,/,-5%
CCOc1ccc(CCNC(=O)CN2C(=O)c3cccnc3Oc3ccc(Cl)cc32)cc1,i,?,0%,1%,i,21µM*
Cc1ccc(-n2nc(C(=O)N3CCN(c4ccccc4)CC3)c(=O)n(C)c2=O)cc1,i,-9%,/,/,i,-17%
CCC(C)C(NC(=O)C1CCC(C)CC1)C(=O)Nc1cc(OC)ccc1OC (centres undefined),i,?,-27%,?,2.6µM*,18µM*
CCOc1cc2c(cc1OCC)C(c1ccc(OC)cc1)N(c1ccccc1)C(=O)C2 (centres undefined),i,-4%,0%,-6%,i,9%
COc1ccc(NC(=O)c2ccc(NC(=O)CCS(=O)(=O)c3cccs3)cc2)cc1OC,i,-26%,/,/,i,?
CCc1ccc2nc(NC(=O)c3cc(C)on3)sc2c1,7.3µM*,9.2µM*,9.2µM*,6.5µM*,8.2µM*,8.2µM*
CCCCCC(=O)N/N=C/c1ccc([N+](=O)[O-])o1,i,11µM*,?,?,i,?
CC(NC(=O)c1ccc(CSc2nc3ccncc3n2Cc2ccc(F)cc2)cc1)c1ccccc1 (centres undefined),i,?,/,/,i,?
Cc1ccc2c(Br)cc(Br)c(O)c2n1,/,7.5µM*,/,/,/,8.4µM*
COc1cccc(CNC(=O)CCC2CCCN(Cc3cc4ccccc4o3)C2)c1 (centres undefined),i,18µM*,-19%,-20%,i,26µM*
CCc1c(-c2ccccc2)nc2ccccc2c1C(=O)NCCc1ccccc1,/,?,/,/,/,23µM*
O=C(Nc1sc2c(c1C(=O)NCc1ccccc1)CCCC2)c1cc(=O)c2ccccc2o1,i,-1%,/,/,i,?
Cc1sc2ncn(CC(=O)Nc3ccc(F)cc3Cl)c(=O)c2c1S(=O)(=O)N1CCN(c2ncccn2)CC1,i,-6%,/,/,?,-16%
Cc1c(C(=O)N/N=C/c2ccc(-c3ccccc3[N+](=O)[O-])o2)sc(N)c1C#N,i,16µM*,?,?,i,13µM*
COc1cc(NC(=O)c2ccc(-n3cnc4cccnc43)cc2)cc(OC)c1,?,/,/,/,i,/
Cc1ccc(CCNC(=O)c2ccc(CSCc3ccccc3Cl)o2)cc1,i,?,/,/,i,?
COc1ccc(N(C)C(=O)Cn2cc(S(=O)(=O)N3CCN(c4ccccc4F)CC3)c3ccccc3c2=O)c(OC)c1,i,-28%,/,/,i,23µM*
COc1ccc2nc(NC(=O)c3ccco3)sc2c1,?,?,-25%,-11%,i,?
N#Cc1c[nH]n2c(NC3CCCCC3)c(-c3cccc(Cl)c3)nc12,i,?,/,/,?,?
NC(=O)C1Cc2ccccc2CN1S(=O)(=O)c1ccc(Cl)s1 (centres undefined),i,?,3%,4%,i,-19%
COC(=O)c1ccc(NC(=O)CSc2nc(=O)n(Cc3ccco3)c3c2CCC3)cc1,i,-28%,/,/,i,?
COC(=O)c1ccc(NC(=O)C(C)Sc2nc(=O)cc(N)n2CCc2ccccc2)cc1 (centres undefined),?,/,/,/,i,/
C#CCOCCOCCOCCNc1nc(N2CCN(C(=O)CCCCCCCCCCNC(=O)[C@@H](CCSC)n3cc(CCO)nn3)CC2)nc(N2CCN(C(=O)CCCCCCCCCCNC(=O)[C@H](CCCN=C(N)N)n3cc(C[C@@H](C)CC)nn3)CC2)n1,i,26µM*,?,?,?,?
O=C(/C=C/c1cccc([N+](=O)[O-])c1)n1cnc2ccccc21,?,2.6µM*,?,2.6µM*,?,2.6µM*
SMILES,KB-3-1 cytotox,DT40 TDP1 CPT,HT1080NT lethal,HT1080 IDH1KD tx,KB-V1 MDR tox,TDP1 cell noCPT
Cc1cccc(NS(=O)(=O)c2ccc3c(c2)OCC(C(=O)N2CCCC2)O3)c1C (centres undefined),i,?,/,/,i,?
Nc1c(C(=O)N/N=C/c2cccnc2)oc2nc(-c3ccco3)cc(-c3ccco3)c12,i,2.9µM*,0%,-10%,i,0.46µM*
Clc1ccc(Cn2ncc3c(NCc4ccccc4)ncnc32)cc1,5.2µM*,4.6µM*,5.8µM*,4.6µM*,6.5µM*,4.1µM*
COc1ccc(/C=N/n2c(N)nc(-c3ccccc3)c2-c2ccccc2)cc1,i,26µM*,-9%,-15%,i,16µM*
COc1cccc(CNC(=O)c2cc(S(=O)(=O)N3CCCCC3)ccc2C)c1,i,-29%,-1%,1%,i,?
CC(C)(C)OC(=O)C[C@H]1C/C=C\C[C@@H](CC(=O)N(CCO)Cc2ccccc2)C(=O)N[C@H](C(C)(C)C)COC1=O,i,?,-5%,9%,i,15µM*
N#C/C(=C\c1ccc(-c2cccc(Cl)c2)o1)C(=O)Nc1cccc(C(F)(F)F)c1,i,?,/,/,?,?
OC(c1ccc(Cl)c(F)c1)c1ncc(-c2cccc(C(F)(F)F)c2)[nH]1 (centres undefined),i,?,?,?,i,23µM*
COCCCNc1ncnc2c1cnn2-c1ccc(C)cc1C,i,-17%,?,-10%,i,-10%
CC(C)(C)NC(=O)C1c2ccccc2OCC(=O)N1CCCN1CCOCC1 (centres undefined),i,5%,23%,8%,i,2%
O=c1c(Cl)c(Nc2cccc(Cl)c2)cnn1-c1nc2ccccc2s1,?,-39%,-5%,5%,i,?
Nc1ccccc1C(=O)NCC1(c2ccccc2)CCCC1,i,?,-2%,-11%,i,?
Cc1c(Cl)cccc1NC(=S)NCCc1ccc(C(F)(F)F)cc1,i,?,?,?,?,16µM*
COc1cc(NC(=O)c2cc(-c3ccc4c(c3)OCO4)on2)cc(OC)c1OC,i,?,8.2µM*,5.8µM*,?,?
O=C(Cc1ccc(Cl)cc1)NN1C(=O)c2ccccc2C1=O,i,?,15%,11%,i,-19%
Cc1cc(C)nc(NS(=O)(=O)c2ccc(N=Cc3c(C)[nH]n(-c4ccccc4)c3=O)cc2)n1,i,21µM*,0%,-12%,i,?
